LmPK inhibitor = blocks Leishmania mexicana pyruvate kinase activity | 0.37% of 290,000 active | purified LmPK, Kinase-Glo ATP luminescence, 1 h | Potency, µM (doses to about 57.5 µM), actives largely listed as inhibitors
Target sequence (Q27686 whole entry, looked up): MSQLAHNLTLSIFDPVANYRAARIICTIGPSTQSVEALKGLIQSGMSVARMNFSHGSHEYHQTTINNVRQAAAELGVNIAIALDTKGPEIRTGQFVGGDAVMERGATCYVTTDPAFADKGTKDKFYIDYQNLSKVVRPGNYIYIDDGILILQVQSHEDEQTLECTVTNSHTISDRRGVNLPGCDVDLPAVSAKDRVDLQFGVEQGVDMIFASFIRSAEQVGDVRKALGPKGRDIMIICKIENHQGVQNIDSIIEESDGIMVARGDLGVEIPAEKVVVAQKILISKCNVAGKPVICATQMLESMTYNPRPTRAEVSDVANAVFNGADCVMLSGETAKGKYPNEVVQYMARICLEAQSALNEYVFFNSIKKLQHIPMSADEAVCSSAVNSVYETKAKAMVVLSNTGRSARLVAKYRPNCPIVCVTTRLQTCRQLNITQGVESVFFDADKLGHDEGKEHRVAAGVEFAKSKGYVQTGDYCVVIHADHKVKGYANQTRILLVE
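Purified LmPK (0.1 nM) with 0.5 mM PEP and 0.1 mM ADP in imidazole buffer pH 7.2 with MgCl2/KCl, 1 h at room temperature. ATP formed was read by luciferase luminescence and normalized to no-enzyme and uninhibited controls.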
TbPYK inhibitor = inhibitors of Trypanosoma brucei pyruvate kinase; Q57TT1; TbPYK enzyme, Kinase-Glo Plus ATP luminescence, 45 min; Potency, µM (top dose mostly 76.8 µM), actives largely listed as inhibitors; 0.12% of 410,000 active; AID 624173; note: nearly all actives have a fitted effect of over 50% in size
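Luminescent Kinase-Glo Plus end-point after 45 min room-temperature reaction of T. brucei pyruvate kinase started with 130 uM ADP (final). Buffer TEA 50 mM pH 7.2 with KCl, MgCl2, BSA, Tween-20; titration-based qHTS with fitted concentration-effect curves.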
Shiga toxin inh = blocks Shiga toxin action in Vero cells; Vero cells, Shiga toxin protein synthesis inhibition reporter; inhibition, % at 38.7 µM; 9.2% of 290,000 active; in the data active = inhibition mostly above about 28%, no sharp cut-off; inactive = mostly below about 43%
Sm TGR block = blocks Schistosoma mansoni thioredoxin glutathione reductase | purified TGR, DTNB reduction, TNB absorbance 405 nm | Potency, µM (series often up to 114 µM), actives largely listed as inhibitors | 3% of 360,000 active | Q962Y6; note: nearly all actives have a fitted effect of over 60% in size
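Kinetic colorimetric format: TGR-catalysed, NADPH-driven DTNB reduction monitored via TNB absorbance. Enzyme dispensed at 20 nM; compound exposure 15 min at room temperature before reaction start.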
Giardia FBPA inh = inhibitors of Giardia lamblia fructose-1,6-bisphosphate aldolase; A8B2U2; purified Giardia FBPA; Potency, µM (series often up to 59.6 µM), most hits filed as inhibitors; 0.71% of 290,000 active; AID 2451; note: nearly all actives have a fitted effect of over 55% in size
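Giardia FBPA (40 nM reagent) was preincubated 10 min at RT with compound (up to 57.5 uM final), then substrate plus GAPDH/TPI/NAD/arsenate coupling system with diaphorase/resazurin was added; resorufin fluorescence (525/598 nm) was read after 20 min.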
Cycloheximide cs = counter-screen hit for Shiga toxin inhibitors, cycloheximide; cell reporter, cycloheximide protein synthesis inhibition counterscreen; max response, %; 12% of 300,000 active; AID 2314; in the data active = max response mostly above about 13%, no sharp cut-off; inactive = mostly below about 14%; note: read at 38.3 µM for the half of the compounds with a filed dose
Numbers stand for hits; – = inactive; ? = inconclusive; · = no result shown; + = active, no number; [ ] = dose if it differs, or a comment. Only a selection was taken, and hits are over-represented in it overall. Unless noted, calls come from the whole dose curve; as a rule, active = well fitted curve in the direction sought with a large enough effect; inconclusive = small, poorly fitted or top-dose-only effect, or another doubt; inactive = no such curve, though single readings can be large; an effect the other way counts as inactive or inconclusive.

SMILES	LmPK inhibitor	TbPYK inhibitor	Shiga toxin inh	Sm TGR block	Giardia FBPA inh	Cycloheximide cs
COc1cc(NC(=O)Cn2nc(C(F)(F)F)c3c2CCCC3)c(OC)cc1Cl	·	–	·	–	·	·
Cc1ccnc(NC(=O)C2CCN(S(=O)(=O)c3ccc(C)c(C)c3)CC2)c1	·	–	·	–	·	·
COC(=O)c1ccc(-c2noc(CN3C[C@H]4CC[C@H]3C4)n2)cc1	–	–	–	?	–	19
Cc1cc(=O)oc2cc(NC(=O)[C@H](CCCCN)NC(=O)[C@H](CC3CCCCC3)NC(=O)OCC3c4ccccc4-c4ccccc43)ccc12	·	·	–	·	–	–
O=C(NCc1cccnc1)Nc1cccc(Cl)c1	–	–	–	–	–	–
O=C(N/N=C/c1cc(Br)cs1)c1c[nH]c2ccccc12	–	–	62.4	–	–	44.2
Cc1ccc(-c2nn(CC(=O)NC3CCCCC3)c3c2cnc2ccc(F)cc23)cc1C	·	–	·	–	·	·
Cc1ccc(N2C(=O)CSC23C(=O)N(CC(=O)NCc2ccccc2)c2ccccc23)cc1 (configuration not stated)	·	–	·	–	·	·
O=C(NN=C1CCCC1)c1ccc(Cl)cc1	–	–	72	–	–	41
O=C(NN=C1CCCC1)c1ccccc1O	–	–	58	–	–	18
COc1ccc(-c2cc(C(F)(F)F)n3nc(C(=O)Nc4cc(Cl)cc(Cl)c4)cc3n2)cc1	·	–	·	–	·	·
CC(=O)Nc1nc(CCl)cs1	–	–	–	?	–	–
O=C(c1ccc2nc(Cc3cccc(Cl)c3)oc2c1)N1CCOCC1	–	–	69	–	·	59
CCc1ccc(-c2ccc(C(=O)C(F)(F)F)[nH]2)cc1	–	–	126	–	–	64
Cc1cc(C)c(NC(=O)Cn2c(=O)n(CCC(=O)N3CCc4ccccc4C3)c(=O)c3ccccc32)c(C)c1	·	–	·	–	·	·
COC(=O)[C@@]1(Cc2ccc(OC)cc2)[C@H]2c3cc(C(=O)N4CCCC4)n(CCF)c3C[C@H]2CN1C(=O)c1ccccc1	·	·	·	·	–	·
Cc1ccc(Cl)c(OC(=O)C2CSC3(C)CCC(=O)N23)c1 (configuration not stated)	·	–	·	–	·	·
CCCCN(CCCC)C(=O)c1cc2c(=O)n3ccccc3nc2s1	·	–	·	–	·	·
c1ccc(CCNc2ncnc3ccccc23)cc1	–	–	–	–	–	49.4
COc1ccc(S(=O)(=O)NC2CC(C)(C)NC(C)(C)C2)c2ccccc12	–	–	–	–	–	–
CN(C(=O)CSc1nnc(C(F)(F)F)n1C)c1c(N)n(Cc2ccccc2)c(=O)[nH]c1=O	·	–	·	·	·	·
Cn1cnnc1SCc1ccc(-c2ccc(Br)cc2)o1	–	–	–	25µM	–	–
O=C1c2ccccc2NC(c2cccc([N+](=O)[O-])c2)N1O (configuration not stated)	–	–	–	–	?	–
O=C1CCC(=O)N1OCCCCOc1ccccc1	–	–	–	–	–	11.8
CCOc1cc(C=O)ccc1OCCSc1ccc(C)cc1	–	–	–	–	–	–
SMILES	LmPK inhibitor	TbPYK inhibitor	Shiga toxin inh	Sm TGR block	Giardia FBPA inh	Cycloheximide cs
CCOc1cc(/C=C/c2nc3ccccc3s2)ccc1OCC(=O)N1CCOCC1	–	–	37.3	–	–	15.9
N#Cc1c(NC(=O)/C=C/c2ccco2)sc2c1CCCC2	–	–	67.1	20µM	–	51.4
CCOC(=O)COc1ccc(S(=O)(=O)Nc2ccc3c(c2)OCCO3)cc1	–	–	–	–	–	17.6
Cc1c(O[C@@H]2O[C@H](CO)[C@@H](O)[C@H](O)[C@H]2O)ccc2c1oc(=O)c1ccccc12	–	–	–	–	–	15.3
Cc1cccc(N2CCN(C(=O)CCc3nnc4n(CC(C)C)c(=O)c5ccccc5n34)CC2)c1C	·	–	·	–	·	·
CC[C@H](NC(C)C)[C@H](O)c1ccc(O)c(O)c1	·	–	·	·	3.5µM	·
Cc1cc2oc(=O)cc(C)c2cc1NC(=O)CCl	–	–	–	13µM	–	30
COc1ccc(OC2C(O)COC2/C=C/c2ccccc2)cc1 (configuration not stated)	·	·	·	·	–[12.9 µM]	·
COc1ccc(C(=O)NN=C2CCCC2)cc1	–	–	–	–	–	+
Cc1ccc(S(=O)(=O)N2CC=C(c3c(C)n(CC(=O)N4CCCC4)c4ccccc34)CC2)cc1C	·	–	–	–	·	–
O=C(CSc1nnc2ccccn12)N1CCc2ccccc21	–	–	62	–	–	20
O=C(Nc1ccccc1)C1=C[C@@H](C2CC2)C[C@@H](OCCCCO)O1	–	–	58	–	–	55
O=C(NNC(=O)C1CC=CCC1)c1ccccc1Br (configuration not stated)	–	–	–	–	–	+
O=C(CN1C(=O)C2C3C=CC(C3)C2C1=O)OCC(=O)c1ccc(Cl)cc1 (configuration not stated)	–	–	–	–	–	–
O=C(COC(=O)C12CC3CC(CC(Br)(C3)C1)C2)Nc1cccc(S(=O)(=O)N2CCOCC2)c1	·	–	·	·	·	·
COc1cccc(CN2CCN(c3ccc(F)cc3)C2=O)c1	–	–	–	–	–	34.5
COc1cccc(-c2n[nH]c(=S)n2Cc2ccco2)c1	?	?	–	35µM	–	–
CCCCOc1ccc(C(=O)NC(=S)Nc2ccc(CN3CCOCC3)cc2)cc1	–	–	–	–	–	–
Cc1ccc(NNS(=O)(=O)c2ccc(C)cc2)cc1	–	?	–	7.9µM	·	–
CC(=O)c1cccc(NC(=O)c2cccc3c(-c4cnn(C)c4)coc23)c1	·	–	·	·	·	·
CC1C/C(=N\NC(=O)c2ccc(NS(=O)(=O)c3ccc(Br)cc3)cc2)CC(C)(C)C1 (configuration not stated)	–	–	17	–	–	–
CN(C)S(=O)(=O)NCCNc1ccc(C(F)(F)F)cc1[N+](=O)[O-]	–	–	–	–	–	12
Cc1n[nH]c(C)c1S(=O)(=O)Nc1ccc2c(c1)OCCO2	–	–	35.8	–	–	51.5
CCOC(=O)C1=C(N)Oc2ccc(Br)cc2[C@@H]1[C@@H](C#N)C(=O)OCC	·	·	·	·	–	·
O=C(NNC(=S)NC(=O)c1ccc(Br)cc1)c1ccc([N+](=O)[O-])cc1	–	–	·	100µM	?	–
O=C(O)C1=C[C@@H](C2CC2)C[C@@H](OCCCCO)O1	·	–	·	·	·	·
Oc1cccc(NC(=S)Nc2cccnc2)c1	–	–	–	50.1µM	–	–
CCOc1ccc(CCNC(=O)Cn2c(=O)c3cccn3c3ccc(F)cc32)cc1OCC	·	–	·	–	·	·

Source: PubChem (National Center for Advancing Translational Sciences (NCATS))
